Results on seven compounds are retold here after PubChem BioAssay.

As a reminder, the AC50 is the concentration giving half of the maximal activity seen. In general, viability refers to a read-out of living cells in per cent, often relative to untreated cells.

Inconclusive results are not listed. Activity calls are given as the source filed them.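 How the source made its calls, unless noted: active means normalized viability below 100% at a tested concentration; inactive means the rest.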

A short description of test [1]: growth inhibition of DIPG glioma cells, dose response, cell-based, SU-DIPG-XVII, MIPE5.0, CellTiter-Glo, qHTS (AID 1347060; cut-off not given, nearly all actives have AC50 up to about 26 µM). As to conditions: SU-DIPG-XVII viability, CellTiter-Glo ATP luminescence. Background: In ATP-based viability assays light output follows the ATP content of the culture.
The nature of test [2]: growth inhibition of DIPG glioma cells, dose response, cell-based, SU-DIPG-XIII, MIPE5.0, CellTiter-Glo, qHTS (AID 1347064; cut-off not given, nearly all actives have AC50 up to about 23 µM;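 on AC50: cells exposed to compound for 48 hours before the viability read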). The settings on record: SU-DIPG-XIII viability, CellTiter-Glo ATP luminescence.
A short description of test [3]: viability loss in pontine glioma line – cell-based, SU-DIPG-XXV, MIPE5.0, CellTiter-Glo, qHTS, dose response (AID 1347065; cut-off not given, nearly all actives have AC50 up to about 26 µM;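 further: cells exposed to compound for 48 hours before ATP readout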). The settings on record: CellTiter-Glo ATP luminescence.
Test [4] in a line: SU-DIPG-XXV glioma cell viability, MIPE5.0 library, qHTS (AID 1347068; cut-off not given, nearly all actives have IC50 up to about 30 µM). (qHTS replaces the single test concentration by a dilution series.)
A short description of test [5]: sensitizers of A549 cells to miR-34 induction, primary screen, imaging, A549 dox-inducible miR-34, nuclei and caspase counts (AID 1347080;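 active means compounds whose cell count with miR-34 switched on is under 0.7 times the count with it off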). As to conditions: A549 miR-34 inducible, Hoechst nuclei count, 48 h.
A short description of test [6]: survival rescue of mitochondrial mutant cells in low glucose, primary screen, MELAS cybrids, Rieske KO mouse fibroblasts, CellTiter-Glo (AID 1508586;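 active means mean z-score across replicates of 1.96 or higher in either the MELAS or the Rieske mutant cell line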;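 further: z relative to plate mean and SD of compound and empty wells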).
A short description of test [7]: JHH-DIPG-1 glioma cell viability, MIPE5.0 library, CellTiter-Glo luminescence, qHTS (AID 1347067; cut-off not given, nearly all actives have AC50 up to about 26 µM;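 further: cells exposed to compound for 48 hours before readout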). The settings on record: JHH-DIPG-1 glioma viability, CellTiter-Glo ATP luminescence.
Test [8] in a line: ovarian cancer cell viability with rucaparib, profiling panel, oncology-focused library, rucaparib conditional (AID 1508598). As to conditions: patient-derived ovarian cancer cells, CellTiter-Glo viability, 144 h, stronger effect = lower value.
Where [9] appears, read: stronger effect = lower value, cell number ratio, induced over uninduced.
Setting [10] is: measured here: relative caspase fold change +Dox/-Dox.
Where [11] appears, read: measured here: total cells with miR-34 induction, stronger effect = lower value.
The mark [12] stands for this setting: measured here: total cells without miR-34 induction.
The mark [13] stands for this setting: MELAS cybrid survival, CellTiter-Glo 48 h, stronger effect = higher value.
[14] abbreviates: Rieske KO mouse fibroblast survival, CellTiter-Glo 72 h.

Regarding `O=C(Nc1ccc2c(=O)cc(-c3nn[nH]n3)oc2c1)c1ccc(OCCCCc2ccccc2)cc1`, the compound was called inactive in test [1], in test [2], in test [3] and in test [4]. For the same compound, the fold change in test [5] (setting [9]) was 0.988 (inactive); in test [5] (setting [10]) it was 0.807. In addition, the cell count in test [5] (setting [11]) worked out at 7750; in test [5] (setting [12]), 7840. The z-score in test [6] (setting [13]) is -0.481 (inactive); in test [6] (setting [14]), -0.277.

Turning to `CC(C)N(C[C@H]1O[C@@H](n2cnc3c(N)ncnc32)[C@H](O)[C@@H]1O)C1CC(CCc2nc3ccc(C(C)(C)C)cc3[nH]2)C1` (stereo partly drawn), the result in test [1], in test [2], in test [7] and in test [4] was inactive.

As to `Fc1ccc(-c2nc(-c3ccccc3F)[nH]c2-c2ccncc2)cc1`, the compound was classed as inactive in test [1], in test [2], in test [7] and in test [4].

On to `CC(C)=CCC[C@](C)(O[C@@H]1O[C@H](CO[C@@H]2O[C@H](CO)[C@@H](O)[C@H](O)[C@H]2O)[C@@H](O)[C@H](O)[C@H]1O)[C@H]1CC[C@]2(C)[C@@H]1[C@H](O)C[C@@H]1[C@@]3(C)CC[C@H](O[C@@H]4O[C@H](CO)[C@@H](O)[C@H](O)[C@H]4O[C@@H]4O[C@H](CO)[C@@H](O)[C@H](O)[C@H]4O)C(C)(C)[C@@H]3CC[C@]12C`, for which the compound was classed as inactive in test [1], in test [2], in test [7] and in test [4].

`CNC(=O)c1ccc2c(C(=Nc3cccc(CN(C)C)c3)c3ccccc3)c(O)[nH]c2c1`: the result in test [1], in test [2], in test [7] and in test [4] was inactive. Besides, the fold change was 0.967 (inactive) in test [5] (setting [9]) and 0.894 in test [5] (setting [10]). The cell count stood at 7720 in test [5] (setting [11]) and 7990 in test [5] (setting [12]). The z-score in test [6] (setting [13]) was -0.483 (inactive); in test [6] (setting [14]), -0.984.

Consider `N[C@@H]1CN(c2c(F)cc3c(=O)c(C(=O)O)cn([C@@H]4C[C@@H]4F)c3c2Cl)CC12CC2`, for which the call in test [1], in test [2], in test [7] and in test [4] was inactive.

For the compound `O=C(O)c1ccc(O)c2ncccc12`, the result in test [1], in test [3] and in test [4] was inactive. Also, in test [2], the AC50 is 20.9 µM (active). The values for the fold change in test [5] (setting [9]) and in test [5] (setting [10]) were 0.933 (inactive) and 0.445, respectively. In addition, the figures for the cell count in test [5] (setting [11]) and in test [5] (setting [12]) were 8640 and 9260, respectively. Moreover, the z-score in test [6] (setting [13]) is -0.339 (inactive); in test [6] (setting [14]), 0.0902. The viability in test [8] (at 0.000305 µM, OCI-C5x cells, with rucaparib 10 µM, 100% = cells with rucaparib alone) is 112% (inactive); in test [8] (at 0.000305 µM, OCI-C5x cells, without rucaparib) it was 117% (inactive); in test [8] (at 0.000305 µM, OCI-P5x cells, with rucaparib 20 µM, 100% = cells with rucaparib alone), 94.2% (active); in test [8] (at 0.000305 µM, OCI-P5x cells, without rucaparib) it was 89.3% (active); in test [8] (at 0.00122 µM, OCI-C5x cells, with rucaparib 10 µM, 100% = cells with rucaparib alone) it was 120% (inactive); in test [8] (at 0.00122 µM, OCI-C5x cells, without rucaparib), 123% (inactive). The viability is 101% (inactive) in test [8] (at 0.00122 µM, OCI-P5x cells, with rucaparib 20 µM, 100% = cells with rucaparib alone); 97.9% (active) in test [8] (at 0.00122 µM, OCI-P5x cells, without rucaparib); 120% (inactive) in test [8] (at 0.00488 µM, OCI-C5x cells, with rucaparib 10 µM, 100% = cells with rucaparib alone); 116% (inactive) in test [8] (at 0.00488 µM, OCI-C5x cells, without rucaparib); 103% (inactive) in test [8] (at 0.00488 µM, OCI-P5x cells, with rucaparib 20 µM, 100% = cells with rucaparib alone); 98.1% (active) in test [8] (at 0.00488 µM, OCI-P5x cells, without rucaparib). The viability in test [8] (at 0.0195 µM, OCI-C5x cells, with rucaparib 10 µM, 100% = cells with rucaparib alone) is 127% (inactive); in test [8] (at 0.0195 µM, OCI-C5x cells, without rucaparib) it was 113% (inactive); in test [8] (at 0.0195 µM, OCI-P5x cells, with rucaparib 20 µM, 100% = cells with rucaparib alone), 100% (inactive); in test [8] (at 0.0195 µM, OCI-P5x cells, without rucaparib), 105% (inactive); in test [8] (at 0.0781 µM, OCI-C5x cells, with rucaparib 10 µM, 100% = cells with rucaparib alone), 112% (inactive); in test [8] (at 0.0781 µM, OCI-C5x cells, without rucaparib) it was 120% (inactive). Further, the viability is 98.2% (active) in test [8] (at 0.0781 µM, OCI-P5x cells, with rucaparib 20 µM, 100% = cells with rucaparib alone); 103% (inactive) in test [8] (at 0.0781 µM, OCI-P5x cells, without rucaparib); 108% (inactive) in test [8] (at 0.313 µM, OCI-C5x cells, with rucaparib 10 µM, 100% = cells with rucaparib alone); 121% (inactive) in test [8] (at 0.313 µM, OCI-C5x cells, without rucaparib); 96.3% (active) in test [8] (at 0.313 µM, OCI-P5x cells, with rucaparib 20 µM, 100% = cells with rucaparib alone); 102% (inactive) in test [8] (at 0.313 µM, OCI-P5x cells, without rucaparib). For the same compound, the viability in test [8] (at 1.25 µM, OCI-C5x cells, with rucaparib 10 µM, 100% = cells with rucaparib alone) is 110% (inactive); in test [8] (at 1.25 µM, OCI-C5x cells, without rucaparib), 115% (inactive); in test [8] (at 1.25 µM, OCI-P5x cells, with rucaparib 20 µM, 100% = cells with rucaparib alone), 98.5% (active); in test [8] (at 1.25 µM, OCI-P5x cells, without rucaparib) it was 106% (inactive); in test [8] (at 5 µM, OCI-C5x cells, with rucaparib 10 µM, 100% = cells with rucaparib alone), 115% (inactive); in test [8] (at 5 µM, OCI-C5x cells, without rucaparib), 122% (inactive). For the same compound, the viability in test [8] (at 5 µM, OCI-P5x cells, with rucaparib 20 µM, 100% = cells with rucaparib alone) is 111% (inactive); in test [8] (at 5 µM, OCI-P5x cells, without rucaparib) it was 111% (inactive).
